# ChEMBL document CHEMBL3988442, “University of Dundee, Small-Polar-MMV Screening Library” (2021)
# For some of these results: Measured potencies and affinities stand elsewhere.
# Legend:
# Parameters in all cases: scale not given: direction of the effect not stated beside the values
# [1] = biological target: Protein translocase subunit SecA (Escherichia coli (strain K12)) (UniProt P10408); experiment: Assay to Identify E. coli SecA ATPase Inhibitors; type: functional; details: 30 µM
# [2] = biological target: T1, Ubiquitin-activating enzyme e1, putative (Leishmania donovani (strain BPK282A1)) (UniProt E9BSI1); experiment: Leishmania donovani Ubiquitin Activating Enzyme (LdE1); type: functional; details: 30 µM
# T1 sequence (whole entry): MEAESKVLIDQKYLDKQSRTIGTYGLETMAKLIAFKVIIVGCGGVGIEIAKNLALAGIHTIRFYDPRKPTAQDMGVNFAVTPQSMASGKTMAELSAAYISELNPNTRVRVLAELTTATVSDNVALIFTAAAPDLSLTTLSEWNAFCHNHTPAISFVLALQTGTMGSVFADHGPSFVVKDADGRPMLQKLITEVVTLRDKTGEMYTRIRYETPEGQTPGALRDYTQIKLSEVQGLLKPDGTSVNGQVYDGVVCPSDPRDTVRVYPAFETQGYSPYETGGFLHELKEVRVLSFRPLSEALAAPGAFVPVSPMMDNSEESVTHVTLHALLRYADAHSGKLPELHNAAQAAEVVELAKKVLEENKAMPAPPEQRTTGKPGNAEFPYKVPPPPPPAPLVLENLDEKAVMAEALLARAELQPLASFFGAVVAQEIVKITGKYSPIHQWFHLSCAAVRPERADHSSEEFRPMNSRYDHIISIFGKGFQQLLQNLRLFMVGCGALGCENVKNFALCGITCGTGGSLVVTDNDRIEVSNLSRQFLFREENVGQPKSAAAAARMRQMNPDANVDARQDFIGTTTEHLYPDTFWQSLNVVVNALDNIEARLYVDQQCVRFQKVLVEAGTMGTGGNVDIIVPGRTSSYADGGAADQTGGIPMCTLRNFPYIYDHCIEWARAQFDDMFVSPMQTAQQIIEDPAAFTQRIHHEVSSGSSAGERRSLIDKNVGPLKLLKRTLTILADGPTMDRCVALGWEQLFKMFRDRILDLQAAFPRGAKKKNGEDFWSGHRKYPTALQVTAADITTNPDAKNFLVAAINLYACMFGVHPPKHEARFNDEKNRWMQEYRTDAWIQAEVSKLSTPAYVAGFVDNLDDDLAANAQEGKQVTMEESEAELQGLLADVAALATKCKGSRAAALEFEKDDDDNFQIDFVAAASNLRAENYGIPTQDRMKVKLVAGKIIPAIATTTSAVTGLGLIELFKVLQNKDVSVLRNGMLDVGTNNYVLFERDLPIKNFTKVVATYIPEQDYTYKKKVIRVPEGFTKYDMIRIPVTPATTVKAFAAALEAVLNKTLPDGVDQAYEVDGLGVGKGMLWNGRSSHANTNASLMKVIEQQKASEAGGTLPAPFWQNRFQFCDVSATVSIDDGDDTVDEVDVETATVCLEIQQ
# [3] = biological target: Sialic acid-binding Ig-like lectin 9 (Homo sapiens) (UniProt Q9Y336); experiment: Hs-Siglec9 ALPHAscreen SOP 20170721; details: 10 µM
# Trypanosoma cruzi = experiment: Trypanosoma cruzi phosphomannomutase and mannose-1-phosphate guanylyltransferase assay; type: functional; details: 10 µM
# [4] = biological target: T2, Arginase-2, mitochondrial (Homo sapiens) (UniProt P78540); experiment: in vitro enzyme assay to detect the production of urea directly proportional to the activity of Arginase II; type: functional; details: 33.3 µM; note: in the data most compounds retested in dose-response had high values
# T2 sequence (whole entry): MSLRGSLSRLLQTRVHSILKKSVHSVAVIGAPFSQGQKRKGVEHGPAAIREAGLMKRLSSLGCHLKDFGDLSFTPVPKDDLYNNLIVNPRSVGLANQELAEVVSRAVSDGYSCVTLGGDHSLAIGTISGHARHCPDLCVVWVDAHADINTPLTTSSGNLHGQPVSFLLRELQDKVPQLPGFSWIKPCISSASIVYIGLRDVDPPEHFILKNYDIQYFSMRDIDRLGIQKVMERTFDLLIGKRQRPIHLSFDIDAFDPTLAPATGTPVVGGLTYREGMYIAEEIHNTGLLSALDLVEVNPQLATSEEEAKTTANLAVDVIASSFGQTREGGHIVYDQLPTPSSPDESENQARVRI
# [5] = biological target: T3, Proteasome subunit beta (Trypanosoma cruzi) (UniProt O96673); experiment: Trypanosoma cruzi proteasome chymotrypsin-like activity (TcProtChymo) assay.; note: in the data most compounds retested in dose-response had high values; type: functional; details: 9.37 µM
# T3 sequence (whole entry): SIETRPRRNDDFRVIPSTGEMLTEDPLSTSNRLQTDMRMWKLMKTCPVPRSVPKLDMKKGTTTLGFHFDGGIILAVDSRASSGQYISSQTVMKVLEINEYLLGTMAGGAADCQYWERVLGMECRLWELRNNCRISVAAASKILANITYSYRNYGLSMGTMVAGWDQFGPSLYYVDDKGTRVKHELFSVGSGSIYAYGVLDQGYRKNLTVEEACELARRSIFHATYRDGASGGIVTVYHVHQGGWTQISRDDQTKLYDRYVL
# Homo sapiens = species on record: Homo sapiens; experiment: To identify inhibition of the IFN signalling (Jak-Stat) pathway via expression of an eGFP reporter gene under the control of an IFN-stimulated response element (ISRE) containing MxA promoter.; type: functional; details: 30 µM
# [6] = biological target: T4, Tyrosyl-tRNA synthetase, putative (Trypanosoma cruzi (strain CL Brener)) (UniProt Q4DSP6); experiment: Trypanosoma cruzi tyrosyl tRNA synthetase (TcYRS) _High Tyrosine SOP; type: functional; details: 30 µM; note: in the data most compounds retested in dose-response had high values
# T4 sequence (whole entry): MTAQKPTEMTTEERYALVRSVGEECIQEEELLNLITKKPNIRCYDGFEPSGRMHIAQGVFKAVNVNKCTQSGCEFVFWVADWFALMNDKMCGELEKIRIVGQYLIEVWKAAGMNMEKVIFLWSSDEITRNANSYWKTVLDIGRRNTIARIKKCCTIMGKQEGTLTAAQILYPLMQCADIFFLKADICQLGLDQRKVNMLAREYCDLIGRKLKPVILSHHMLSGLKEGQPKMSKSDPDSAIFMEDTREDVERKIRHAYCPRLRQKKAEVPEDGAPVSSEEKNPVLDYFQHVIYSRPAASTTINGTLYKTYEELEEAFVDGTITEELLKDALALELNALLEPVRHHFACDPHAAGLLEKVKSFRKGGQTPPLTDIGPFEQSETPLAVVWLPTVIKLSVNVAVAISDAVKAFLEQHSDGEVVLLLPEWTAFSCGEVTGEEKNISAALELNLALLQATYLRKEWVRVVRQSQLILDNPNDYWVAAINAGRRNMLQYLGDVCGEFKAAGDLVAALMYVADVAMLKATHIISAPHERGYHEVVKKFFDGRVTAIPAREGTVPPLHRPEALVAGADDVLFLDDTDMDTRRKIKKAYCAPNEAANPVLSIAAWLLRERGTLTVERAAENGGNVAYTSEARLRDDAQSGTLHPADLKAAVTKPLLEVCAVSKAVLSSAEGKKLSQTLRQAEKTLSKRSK
# [7] = biological target: T4, Tyrosyl-tRNA synthetase, putative (Trypanosoma cruzi (strain CL Brener)); experiment: Trypanosoma cruzi tyrosyl tRNA synthetase (TcYRS) SOP; type: functional; details: 30 µM
# [8] = biological target: Chromo domain-containing protein 1 (Saccharomyces cerevisiae (strain ATCC 204508 / S288c) (Baker's yeast)) (UniProt P32657); experiment: ScCHD-1 Enzyme Inhibition Assay; type: functional; details: 30 µM; note: in the data most compounds retested in dose-response had high values
# Chain of Chromo domain-containing protein 1 (Saccharomyces cerevisiae (strain ATCC 204508 / S288c) (Baker's yeast)) (P32657 whole entry, the tested form may be a part): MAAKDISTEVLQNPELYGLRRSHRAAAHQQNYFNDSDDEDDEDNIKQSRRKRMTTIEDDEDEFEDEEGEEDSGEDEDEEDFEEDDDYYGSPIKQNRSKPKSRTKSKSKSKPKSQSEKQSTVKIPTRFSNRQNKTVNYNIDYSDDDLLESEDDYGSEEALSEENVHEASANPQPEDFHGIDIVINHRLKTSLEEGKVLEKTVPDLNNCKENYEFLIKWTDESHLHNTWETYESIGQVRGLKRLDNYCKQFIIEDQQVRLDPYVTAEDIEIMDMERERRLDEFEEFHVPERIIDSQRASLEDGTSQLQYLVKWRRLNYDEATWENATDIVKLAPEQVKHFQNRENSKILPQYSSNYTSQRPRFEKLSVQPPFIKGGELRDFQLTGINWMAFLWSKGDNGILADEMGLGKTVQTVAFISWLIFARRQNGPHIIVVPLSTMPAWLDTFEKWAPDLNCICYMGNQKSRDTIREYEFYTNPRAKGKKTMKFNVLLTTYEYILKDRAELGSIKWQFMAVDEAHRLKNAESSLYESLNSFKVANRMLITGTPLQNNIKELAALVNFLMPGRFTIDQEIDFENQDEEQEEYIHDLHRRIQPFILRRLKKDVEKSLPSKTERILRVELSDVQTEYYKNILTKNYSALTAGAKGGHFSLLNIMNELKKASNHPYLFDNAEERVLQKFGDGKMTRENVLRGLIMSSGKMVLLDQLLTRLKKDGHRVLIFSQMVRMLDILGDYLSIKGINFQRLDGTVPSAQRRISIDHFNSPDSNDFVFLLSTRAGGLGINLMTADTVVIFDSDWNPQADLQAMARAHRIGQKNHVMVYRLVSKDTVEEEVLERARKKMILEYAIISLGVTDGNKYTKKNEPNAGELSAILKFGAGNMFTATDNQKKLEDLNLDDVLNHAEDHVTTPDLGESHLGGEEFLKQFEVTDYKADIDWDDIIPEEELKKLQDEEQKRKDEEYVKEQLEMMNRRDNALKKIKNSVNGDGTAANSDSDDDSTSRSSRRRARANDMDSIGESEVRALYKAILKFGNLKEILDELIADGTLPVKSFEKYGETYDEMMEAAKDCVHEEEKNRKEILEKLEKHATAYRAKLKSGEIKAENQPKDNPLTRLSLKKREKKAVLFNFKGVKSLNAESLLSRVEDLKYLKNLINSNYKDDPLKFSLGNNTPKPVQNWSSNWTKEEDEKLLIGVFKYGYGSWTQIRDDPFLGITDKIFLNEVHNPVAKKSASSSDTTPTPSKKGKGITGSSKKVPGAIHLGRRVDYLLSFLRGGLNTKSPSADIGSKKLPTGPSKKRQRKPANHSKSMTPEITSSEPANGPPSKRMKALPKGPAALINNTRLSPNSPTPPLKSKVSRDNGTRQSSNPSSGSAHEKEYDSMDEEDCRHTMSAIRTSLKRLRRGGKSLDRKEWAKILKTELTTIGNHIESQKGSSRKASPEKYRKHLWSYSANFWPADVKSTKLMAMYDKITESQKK
# Chain of Sialic acid-binding Ig-like lectin 9 (Homo sapiens) (Q9Y336 whole entry): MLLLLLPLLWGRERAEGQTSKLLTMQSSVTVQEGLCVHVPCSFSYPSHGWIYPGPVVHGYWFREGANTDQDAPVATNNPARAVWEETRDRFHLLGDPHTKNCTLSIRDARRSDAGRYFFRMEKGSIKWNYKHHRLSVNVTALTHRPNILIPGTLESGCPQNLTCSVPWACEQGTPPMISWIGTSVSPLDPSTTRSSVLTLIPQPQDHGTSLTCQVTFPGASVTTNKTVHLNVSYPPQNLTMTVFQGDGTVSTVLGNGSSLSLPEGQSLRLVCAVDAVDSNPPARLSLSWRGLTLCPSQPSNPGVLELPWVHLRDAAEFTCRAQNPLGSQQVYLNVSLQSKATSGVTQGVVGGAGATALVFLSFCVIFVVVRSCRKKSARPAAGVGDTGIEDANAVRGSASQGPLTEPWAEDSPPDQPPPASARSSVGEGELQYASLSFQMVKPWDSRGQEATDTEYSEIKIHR
# Chain of Protein translocase subunit SecA (Escherichia coli (strain K12)) (P10408 whole entry): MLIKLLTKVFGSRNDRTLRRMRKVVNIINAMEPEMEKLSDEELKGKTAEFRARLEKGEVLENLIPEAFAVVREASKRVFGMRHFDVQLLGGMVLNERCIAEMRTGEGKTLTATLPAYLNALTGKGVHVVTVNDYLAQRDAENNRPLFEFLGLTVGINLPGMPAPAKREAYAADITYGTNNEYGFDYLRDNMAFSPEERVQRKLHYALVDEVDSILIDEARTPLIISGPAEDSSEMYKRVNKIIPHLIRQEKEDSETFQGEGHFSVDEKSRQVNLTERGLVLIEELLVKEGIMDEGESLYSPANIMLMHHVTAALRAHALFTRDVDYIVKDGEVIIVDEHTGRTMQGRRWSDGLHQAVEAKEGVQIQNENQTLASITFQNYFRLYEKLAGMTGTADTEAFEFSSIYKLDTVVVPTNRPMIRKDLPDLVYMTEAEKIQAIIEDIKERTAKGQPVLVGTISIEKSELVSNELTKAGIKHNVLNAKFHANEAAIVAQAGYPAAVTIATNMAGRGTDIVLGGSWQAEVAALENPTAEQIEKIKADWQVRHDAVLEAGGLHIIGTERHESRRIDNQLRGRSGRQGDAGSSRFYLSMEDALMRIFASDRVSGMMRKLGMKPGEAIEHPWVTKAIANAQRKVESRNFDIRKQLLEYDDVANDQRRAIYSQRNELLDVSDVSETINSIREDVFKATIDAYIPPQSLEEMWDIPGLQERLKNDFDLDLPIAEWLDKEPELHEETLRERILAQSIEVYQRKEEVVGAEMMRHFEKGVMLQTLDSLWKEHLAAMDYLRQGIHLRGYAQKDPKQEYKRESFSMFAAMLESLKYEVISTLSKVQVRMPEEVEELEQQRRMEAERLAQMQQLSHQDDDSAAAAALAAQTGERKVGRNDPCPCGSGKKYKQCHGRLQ
Structure (SMILES),Percent Effect [1] [%],Percent Effect [2] [%],Percent Effect [3] [%],Percent Effect (Trypanosoma cruzi) [%],Percent Effect [4] [%],Percent Effect [5] [%],Percent Effect (Homo sapiens) [%],Percent Effect [6] [%],Percent Effect [7] [%],Percent Effect [8] [%]
CCc1c(C)nn(CCNC(=O)C2CCCN(C(=O)N(C)C)C2)c1C (stereo not given),-6.94,5.41,6.18,2.04,6.64,7.36,10.5,5.85,14.6,41.1
O=C(CCc1cc2n(n1)CCN(Cc1ncc[nH]1)C2)N1CCCC1,-3.73,18.9,0.852,1.07,13.6,14.4,15.1,4.79,19.5,-1.96
Cc1ccc(S(=O)(=O)N2CCOc3ccccc32)cc1C(=O)O,-0.902,-5.13,-13.7,-1.03,1.23,11.5,1.07,-7.18,6.02,-6.35
Cc1csc2ncc(-c3ccnc(N4CCN(C)CC4)n3)c(=O)n12,-1.31,0,-2.78,-3.21,-0.444,-0.933,0.181,-3.68,-10.3,-10.1
COc1cc(C)c(S(=O)(=O)NCc2cccnc2N(C)C)c(C)c1,0.224,23.4,-2.16,0,-5.53,19.8,52.1,4.9,28.2,-10.7
CC(NCc1c(C(C)C)nn(C)c1N1CCOCC1)C(N)=O (stereo not given),-5.06,7.69,-15.9,-3.66,-1.23,14.8,16.4,0.478,8.43,-6.18
Cc1cnn(CCNCc2nnc(C3CC3)o2)c1,2.37,26,-7.5,0.746,-8.4,16,32.1,6.86,28.2,-8.53
CCC(NC(=O)CC(F)(F)F)c1ccccc1OCC(=O)N1CCCC1 (stereo not given),-0.84,15.4,-4.51,-0.845,0,13.4,-7.93,7.18,20.5,-2.48
COc1ncc(C2(O)CCN(Cc3cccs3)CC2)c(OC)n1,-5.49,22.7,-1.28,2.76,-3.54,11.2,4.21,8.47,20,-25.5
Cc1cc(C(=O)NCc2ccc(N3CCCC(C(N)=O)C3)cc2)no1 (stereo not given),-3.67,10.7,2.55,3.01,4.88,11.1,3.86,2.63,5.13,-7.24
O=C(c1ccncc1)N1CCC2(CC1)CC(Oc1cccnc1)CO2 (stereo not given),-6.1,-16.9,6.5,2.43,-2.02,5.91,-1.58,3.68,2.56,-0.282
COC[C@@H]1CC[C@H]2[C@H](CCN2S(=O)(=O)c2ccc(F)cc2)O1,-2.35,6.49,-4.91,-3.02,-0.405,12.1,11.2,4.74,7.69,-2.82
CCN(C(=O)c1ccc(-n2ncc(C#N)c2N)cc1)C1CCCC1,-1.54,15.6,1.83,-0.187,-5.12,6.67,3.59,-14.7,16.5,-7.19
CC(C)Cc1nc(OCC(N)=O)c(C#N)c2c1CCC2,-2.5,5.41,10.8,-9.99,1.75,19.4,20.7,3.72,7.32,-3.73
O=C(NCC1COCc2c(-c3cccnc3)nnn2C1)c1cccs1 (stereo not given),-1.54,9.09,-6.14,-8.28,-12.2,13,4.75,10,10.3,-4.23
CCn1cc(S(=O)(=O)N(C)Cc2c(Br)cnn2CC)c(C)n1,8.78,12,-0.969,-3.55,3.54,16.6,20.6,3.17,7.5,-17.9
CCn1ncnc1C1CC(=O)NCc2nc3ccccn3c21 (stereo not given),-7.68,10.8,16.9,6.11,10.8,4.62,14.8,5.85,9.76,84
Cn1cc(-c2nc(CN3CCc4c(ncn4C4CC4)C3)cs2)cn1,0.667,-2.6,12.4,3.54,-0.615,3.33,8.83,0.98,4.71,-7.98
Cc1ccc2oc(C(=O)N3CCCC(n4nc(C)cc4C)C3)cc2n1 (stereo not given),-4.01,10.3,6.58,0.845,1.23,4.01,-2.91,4.31,13.2,3.09
